Assay outcomes: PubChem, National Center for Advancing Translational Sciences (NCATS)
Sampled rows, rich in hits. Any-hit rate of the full collection: about 21%.
IL1B secr inh – inflammasome signaling inhibition, IL-1 beta readout; THP-1 LPS/ATP IL-1B secretion, AlphaLISA, 16 h; active compounds read low; activity change, % at 57.5 µM; 4.7% of 360,000 active; AID 743279; in the data active = activity change below about -50%; inconclusive = mostly about -30% to -49%
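Secreted IL-1B measured by AlphaLISA bead assay after 16 h compound exposure of THP-1 cells; compounds (final up to 57.5 uM) added 1 h before LPS (250 ng/mL) and ATP (1.25 mM) stimulation; lower signal means less secretion.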
RORgamma inh – blocks mouse ROR gamma transcriptional activity; Potency, µM (highest dose often 53.6 µM), actives largely listed as inhibitors; 5.4% of 310,000 active; Drosophila S2 Gal4-RORgamma UAS-luciferase reporter, 20 h; also: nearly all actives have a fitted effect of over 60% in size
Target sequence (P51450 whole entry, looked up, the tested form may be a part): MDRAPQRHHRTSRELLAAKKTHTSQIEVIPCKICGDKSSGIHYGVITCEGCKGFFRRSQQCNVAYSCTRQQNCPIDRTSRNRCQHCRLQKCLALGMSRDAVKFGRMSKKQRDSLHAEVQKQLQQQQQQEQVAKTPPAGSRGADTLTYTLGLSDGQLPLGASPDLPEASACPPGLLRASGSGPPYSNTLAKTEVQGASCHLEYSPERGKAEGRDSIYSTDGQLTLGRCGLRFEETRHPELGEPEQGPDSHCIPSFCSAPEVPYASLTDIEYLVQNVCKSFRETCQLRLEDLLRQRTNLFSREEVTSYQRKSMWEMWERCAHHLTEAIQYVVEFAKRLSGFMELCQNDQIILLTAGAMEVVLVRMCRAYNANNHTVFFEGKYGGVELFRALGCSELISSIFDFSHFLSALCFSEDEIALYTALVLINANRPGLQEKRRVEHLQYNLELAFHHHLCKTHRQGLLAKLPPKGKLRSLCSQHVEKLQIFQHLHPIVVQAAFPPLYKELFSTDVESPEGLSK
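In this cell-based reporter format, copper sulfate (700 uM final) drives Gal4–ROR gamma fusion expression from a metallothionein promoter in Drosophila Schneider cells; compounds preincubated 1 hr, reporter read after 20 hr at ambient temperature.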
DT40 TDP1 CPT – DT40-hTDP1 cell growth loss with CPT; chicken DT40 Tdp1-/-;hTDP1 cells + 20 nM CPT, ATP luminescence, 48 h; Potency, µM (top dose mostly 46.2 µM), usual class: inhibitors; 12% of 420,000 active; also: nearly all actives have a fitted effect of over 55% in size
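Cell growth measured by CellTiter-Glo luminescence after a minimum 48 h, 37 C compound exposure with 20 nM CPT in Tdp1-knockout DT40 cells stably expressing hTDP1, seeded 400/well; qHTS titration format.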
TDP1 cell noCPT – qHTS for Inhibitors of human tyrosyl-DNA phosphodiesterase 1 (TDP1): qHTS in cells in absence of CPT. Potency, µM (top dose mostly 46.2 µM), most hits filed as inhibitors. DT40 Tdp1-/- hTDP1 cells, no CPT, ATP luminescence, 48 h. AID 686978, 2013. 15% of 420,000 active; also: nearly all actives have a fitted effect of over 55% in size
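Compound effects on proliferation are scored in DT40 Tdp1-/-;hTDP1 cells in the absence of CPT. ATP levels (CellTiter-Glo luminescence) are recorded after a ≥48 hr, 37 °C incubation.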
ELG1 repair inh – ELG1-dependent DNA repair inhibition; HEK293T ELG1-luciferase reporter, luminescence, 16 h; DNA damage induced by 5-fluorouridine; Potency, µM (doses to about 46.1 µM), hits mostly inhibitors; 2.3% of 330,000 active; AID 504467; also: nearly all actives have a fitted effect of over 55% in size
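Quantitative HTS, concentration-response format. 2,000 cells/well co-treated with 5-fluorouridine and compound, 16 hr in 5% CO2 at 37 °C; ONE-Glo luminescence read after 30 min.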
Gal4-VP16 FLuc – inhibits Gal4-VP16 luciferase reporter, ROR gamma counter-screen; AID 2546; Drosophila S2 Gal4-VP16 UAS-luciferase, luminescence, 20 h; 3.5% of 310,000 active; Potency, µM (series often up to 53.6 µM), most hits filed as inhibitors;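 also: Gal4-VP16 expression switched on by copper sulfate through the metallothionein promoter; nearly all actives have a fitted effect of over 50% in size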
Large screens that a line does not name were inactive. Unless noted, calls follow the shape of the dose curve; as a rule, active = well fitted curve in the direction sought with a large enough effect; inconclusive = small, poorly fitted or top-dose-only effect, or another doubt; inactive = no such curve, though single readings can be large; an effect the other way counts as inactive or inconclusive.

CC(C)(C)C(=O)Nc1ccc(C(=O)N/N=C/c2ccccc2OC(=O)c2ccc(Cl)cc2)cc1	DT40 TDP1 CPT 5.2µM, TDP1 cell noCPT 4.6µM, ELG1 repair inh 18µM
CCc1nnc(NC(=O)C2CCCN2C(=O)Nc2ccccc2)s1 (stereo not drawn)	ELG1 repair inh inconclusive
CCOc1ccc(Br)cc1C1=CC(=O)C[C@H](c2ccc(OC)cc2)C1	DT40 TDP1 CPT 4.6µM, TDP1 cell noCPT 2.9µM (no result: RORgamma inh, Gal4-VP16 FLuc)
COc1ccc(OCc2nnc(SCC(=O)Nc3ccccc3C#N)o2)cc1	none
Nn1cc(-c2ccccc2)nc1SCC(=O)NCCc1ccccc1	IL1B secr inh inconclusive, TDP1 cell noCPT inconclusive
COCC(=O)Nc1nc(-c2ccccc2)ns1	ELG1 repair inh inconclusive
COc1ccc(NS(=O)(=O)c2ccc(-c3coc(C)n3)cc2)cc1OC	IL1B secr inh inconclusive, RORgamma inh inconclusive, DT40 TDP1 CPT 4.1µM, TDP1 cell noCPT 2.1µM, ELG1 repair inh 0.41µM, Gal4-VP16 FLuc 1.4µM
Cc1cccc(CNC(=O)c2cnc3sc(N4CCOCC4)nn3c2=O)c1	none (no result: IL1B secr inh, RORgamma inh, ELG1 repair inh, Gal4-VP16 FLuc)
CC(C)C(=O)OC/C(O)=C(\C#N)c1nc2ccccc2[nH]1	RORgamma inh 6.3µM, Gal4-VP16 FLuc 10µM
CC(Nc1nc(N2CCNCC2)nc2ccccc12)c1ccccc1 (stereo not drawn)	IL1B secr inh -104, DT40 TDP1 CPT 4.1µM, TDP1 cell noCPT 5.2µM
Fc1ccc(Nc2nc(-c3ccncc3)nc3ccccc23)cc1	DT40 TDP1 CPT inconclusive, TDP1 cell noCPT inconclusive, ELG1 repair inh 2.3µM, Gal4-VP16 FLuc inconclusive
CC(C)c1ccc(CC(=O)N2CCC2(C)C(=O)NS(=O)(=O)c2cccc(OC(F)F)c2)cc1 (stereo not drawn)	none (no result: RORgamma inh, ELG1 repair inh, Gal4-VP16 FLuc)
O=C(C[n+]1cccc2cc(Cl)ccc21)c1ccc2c(c1)CCCC2	none (no result: IL1B secr inh, RORgamma inh, ELG1 repair inh, Gal4-VP16 FLuc)
COc1cccc(-n2c(=O)c3c(C)c(C)sc3n(Cc3ccccc3C#N)c2=O)c1	none (no result: IL1B secr inh, RORgamma inh, ELG1 repair inh, Gal4-VP16 FLuc)
CCCn1c(C(C)Nc2nc(-c3ccc(C)cc3)cs2)nc2ccccc21 (stereo not drawn)	RORgamma inh 5.6µM, DT40 TDP1 CPT inconclusive, TDP1 cell noCPT inconclusive, Gal4-VP16 FLuc 18µM
CCN(CC)CCn1c(NCc2ccc(C)o2)nc2ccccc21	RORgamma inh 0.5µM, DT40 TDP1 CPT inconclusive, TDP1 cell noCPT inconclusive
COc1ccc2c(-c3ccccc3)cc(SCC(N)=O)nc2c1	TDP1 cell noCPT 20.6µM
CC(=O)OC1CC(C)N(C(=O)c2ccccc2)c2ccc(C)cc21 (stereo not drawn)	DT40 TDP1 CPT inconclusive, TDP1 cell noCPT inconclusive
COc1ccc(OC)c(NC(=O)Cn2c(=O)cc(-c3ccccc3)c3c(C)nn(C)c32)c1	DT40 TDP1 CPT inconclusive, TDP1 cell noCPT 20.6µM (no result: IL1B secr inh, RORgamma inh, ELG1 repair inh, Gal4-VP16 FLuc)
CCOc1ccccc1N=Nc1c(C)[nH]n(C(N)=S)c1=O	RORgamma inh 0.45µM, DT40 TDP1 CPT inconclusive, TDP1 cell noCPT 15µM, Gal4-VP16 FLuc 1.3µM
N#CC(=C(O)COC(=O)CCCNC(=O)c1ccc(Cl)cc1)c1nc2ccccc2[nH]1	IL1B secr inh -97, DT40 TDP1 CPT inconclusive (no result: RORgamma inh, ELG1 repair inh, Gal4-VP16 FLuc)
C[C@@H]1CN([C@@H](C)CO)C(=O)CCCn2cc(nn2)CO[C@H]1CN(C)C(=O)c1ccc2ccn(C)c2c1	TDP1 cell noCPT inconclusive (no result: RORgamma inh, ELG1 repair inh, Gal4-VP16 FLuc)
CCCCOC(=O)Cn1c(=N)n(CCC)c2ccccc21	none
O=C(O)CCCCCn1c(SCC(=O)c2ccc(O)c(O)c2)nc2ccsc2c1=O	none
Cn1cnc([N+](=O)[O-])c1Sc1nc2ccccc2[nH]1	IL1B secr inh -97.3, DT40 TDP1 CPT 10.3µM, TDP1 cell noCPT 18.4µM
COc1ccc(CCC2CCNCC2)cc1	DT40 TDP1 CPT inconclusive, TDP1 cell noCPT 18µM
CCn1c(CNC(=O)Cc2ccc(OC)cc2)n[nH]c1=S	none
